For 58 compounds, max activation results are on record in PubChem BioAssay AID977607 (Broad Institute, 2014).

In all, about 1,500 compounds went through this assay and about 460 (31%) were called active. About 1% were inconclusive and are not listed.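 Rule for the calls: active = curve reaches 40% activation over neutral controls at an AC40 no higher than the top valid tested concentration; inconclusive = no clear call, values can overlap the other calls; inactive = signal moving opposite to the expected increase, and the rest.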 A selection follows. Entries with a potency or affinity are not part of this list.

This test is described as follows: activators of glucose-dependent insulin secretion, dose response, cell-based, INS-1E, Gaussia luciferase, luminescence, cherry-pick, set 2 (AID 977607).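 Note: 0% = median of the plate neutral control wells.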 Conditions: INS-1E GLuc insulin secretion reporter, 2-3 h, hits give high values; at 35 µM, 100% = signal doubled over neutral wells unless noted.
As to `O=C(Nc1ccc(NC(=O)c2cccs2)cc1)c1ccc2c(c1)OCO2`, the max activation is -18.9% [at 3.8 µM, 100% = signal doubled over neutral wells] (inactive).
The value for `O=C(Nc1ccc2oc(-c3cccnc3)nc2c1)c1ccc2c(c1)OCCO2` was 21% (inactive).
Under `CN1CCCCCC1C(=O)N1CCC(N2CCC(C(=O)N3CCOCC3)CC2)CC1` (stereo not drawn) stands -16.3% (inactive); under `O=C(Nc1nnc(-c2ccc(F)cc2)s1)C1CCN(S(=O)(=O)c2ccc(Cl)cc2)CC1`, 18.7% (inactive); under `CCOC(=O)c1ccc(S(=O)(=O)N2CCC(C(=O)Nc3nnc(C)o3)CC2)cc1`, -12.8% [at 0.0016 µM, 100% = signal doubled over neutral wells] (inactive).
For the compound `COc1ccccc1N(CC(=O)NCC1CCCO1)C(=O)CNS(=O)(=O)c1ccc(Cl)cc1` (stereo not drawn), the max activation was -20% [at 0.42 µM, 100% = signal doubled over neutral wells] (inactive).
The value for `Fc1ccccc1-c1nnc2ccc3ccccc3n12` was -19.8% [at 0.135 µM, 100% = signal doubled over neutral wells] (inactive).
For the compound `C[C@@H]1CN([C@H](C)CO)C(=O)CCCn2nncc2CO[C@H]1CN(C)C(=O)Nc1ccnc(N2CCOCC2)c1`, the max activation was -14% [at 0.015 µM, 100% = signal doubled over neutral wells] (inactive).
The value for `COc1ccc(NC(=O)C2(c3ccc(NC(=O)c4ccc(OC)cc4)cc3)CCCC2)cc1` was -18.4% [at 0.005 µM, 100% = signal doubled over neutral wells] (inactive); that for `COc1ccc(C(=O)Nc2ccccc2C(=O)NCC2CCCO2)cc1` (stereo not drawn) was 6.34% (inactive); that for `COc1ccc(CCN2CC(=O)NC(=O)C2)cc1OC` was -13.9% [at 3.8 µM, 100% = signal doubled over neutral wells] (inactive).
Under `CCN(c1ccccc1)c1nc(Cl)nc2c1cnn2C` stands 28.8% (inactive); under `COc1ccc(-c2ccc(=O)n(CC(=O)NC3CCc4ccccc43)n2)cc1OC` (stereo not drawn), 20.7% [at 11 µM, 100% = signal doubled over neutral wells] (inactive).
The value for `COCc1ccc(C(=O)NC2CCSc3ccccc32)cc1` (stereo not drawn) was -17.7% (inactive).
As for `CCCc1cc(=O)oc2cc(C)cc(OCC(=O)Nc3ccc(S(N)(=O)=O)cc3)c12`, the max activation is 24.1% [at 1.2 µM, 100% = signal doubled over neutral wells] (inactive).
Consider `Cn1c(=O)c(=O)n(C)c2cc(S(=O)(=O)N3CCN(c4ccc(F)cc4)CC3)ccc21`, for which the max activation is -17.9% [at 0.046 µM, 100% = signal doubled over neutral wells] (inactive).
Take `CSc1ccc2nnc(-c3cccc(F)c3)n2n1`: the max activation is 16.4% (inactive).
Under `COc1cccc(-c2cc(C(F)(F)F)nc(-n3cncn3)n2)c1` stands -20.7% (inactive); under `CC(C)CC#Cc1ccc([C@H]2[C@H]3CN(C(=O)c4cnccn4)CC(=O)N3[C@H]2CO)cc1`, 35.4% [at 0.015 µM, 100% = signal doubled over neutral wells] (inactive); under `CCN(Cc1ccncc1)C(=O)c1cccc(S(=O)(=O)N2CCCCC2)c1`, -18% [at 1.2 µM, 100% = signal doubled over neutral wells] (inactive).
Under `COc1ccccc1CNC(=O)CCS(=O)(=O)Cc1ccc(C)cc1` stands -17.3% (inactive); under `Cc1ccc(NC2c3ncccc3C(=O)N2C2CCCCC2)cc1` (stereo not drawn), 28.1% (inactive); under `COc1ccc(-c2nnc(-c3cccs3)o2)cc1OC`, 29.4% (inactive).
As to `COc1ccc(C2=Nn3c(nnc3-c3ccccc3OC)SC2)cc1OC1CCOC1` (stereo not drawn), the max activation was 43.3% [at 1.2 µM, 100% = signal doubled over neutral wells] (inactive).
Under `COc1ccc(C(O)c2nccc3cc(OC)c(OC)cc23)cc1OC` (stereo not drawn) stands 44.3% [at 3.8 µM, 100% = signal doubled over neutral wells] (inactive); under `COc1ccc(C2=Nn3c(nnc3-c3ccccc3OC)SC2)cc1OCC1CC1`, -35.7% (inactive).
As to `COc1ccc(CO/N=C/c2c(C)[nH]c(=O)[nH]c2=O)cc1`, the max activation was 16.7% (inactive).
Under `COC(=O)C1C(=O)NC(SC)=C(C#N)C1c1ccccc1` (stereo not drawn) stands -22.6% [at 0.015 µM, 100% = signal doubled over neutral wells] (inactive); under `O=C1N(c2ccccc2)c2ccccc2[C@]12C[C@H](O)CO2`, -20.7% [at 0.135 µM, 100% = signal doubled over neutral wells] (inactive); under `O=C(COc1ccc(Cl)cc1)NCCS(=O)(=O)N1CCN(c2ccccc2F)CC1`, -18.1% [at 0.135 µM, 100% = signal doubled over neutral wells] (inactive).
Take `COc1ccc(OC)c(C2=Nn3c(nnc3-c3ccncc3)SC2)c1`: the max activation is 12.7% (inactive).
Under `C[C@@H]1O[C@H](C2CCCC2)CC2=C1C(=O)OC(C)(C)O2` stands 18% [at 1.2 µM, 100% = signal doubled over neutral wells] (inactive); under `CC[C@@H]1CC2=C(C(=O)OC(C)(C)O2)[C@H](c2ccc(F)cc2)O1`, 23.8% [at 3.8 µM, 100% = signal doubled over neutral wells] (inactive); under `C=CCNc1nc(Cl)nc(Nc2ccc(OC)cc2)n1`, 50.7% (inactive).
`CCOc1cc(/C=C(\CC(=O)O)c2nc3ccccc3s2)ccc1OC`: the max activation was -15% [at 0.005 µM, 100% = signal doubled over neutral wells] (inactive).
The value for `c1ccc(-c2ccccc2OCCN2CCCCC2)cc1` was -15.6% [at 0.015 µM, 100% = signal doubled over neutral wells] (inactive).
In the case of `C/C=C1\COC(C(=O)NCc2ccccc2)(C(F)(F)F)C=C1C=C1CCCCC1` (stereo not drawn), the max activation was -27% [at 11 µM, 100% = signal doubled over neutral wells] (inactive).
Under `COc1cc(OC)c2c(-c3ccccc3)cc(C3CCCCC3)nc2c1` stands -18.2% [at 0.046 µM, 100% = signal doubled over neutral wells] (inactive).
On to `Cc1cccc(C)c1NC(=O)C1c2ccccc2OCC(=O)N1CCCN1CCOCC1` (stereo not drawn), for which the max activation was -19% [at 3.8 µM, 100% = signal doubled over neutral wells] (inactive).
In the case of `Cc1ccc(-c2nc(C#N)c(NCC3CCCO3)o2)cc1` (stereo not drawn), the max activation is -16.4% [at 0.135 µM, 100% = signal doubled over neutral wells] (inactive).
Turning to `CCOc1ccc(Nc2oc(-c3cccc(Cl)c3)nc2C#N)cc1`, the max activation was -13.2% [at 0.135 µM, 100% = signal doubled over neutral wells] (inactive).
Under `CCCCC(=O)Nc1ccc(C(=O)NNC(=O)c2ccc(C)c(Br)c2)cc1` stands -20.4% [at 3.8 µM, 100% = signal doubled over neutral wells] (inactive).
Take `CC1CCC(C(C)C)C(OCC(O)CNC(C)c2ccccc2)C1` (stereo not drawn): the max activation is 35.2% (inactive).
Consider `COc1ccc2c(c1)C(C)(Cc1ccc(C(=O)c3ccccc3)cc1)C(=O)N2` (stereo not drawn), for which the max activation was -33.7% (inactive).
For the compound `Cc1ccccc1-c1n[nH]c(=S)n1/N=C/c1c(C)nn(-c2ccccc2)c1C`, the max activation is -18% [at 0.0016 µM, 100% = signal doubled over neutral wells] (inactive).
Regarding `Cc1ccsc1/C=N/n1c(-c2ccncc2)n[nH]c1=S`, the max activation was 18.6% (inactive).
For the compound `CC(C(=O)Nc1ccc2[nH]c(=O)[nH]c2c1)N1CCN(Cc2ccc3c(c2)OCO3)CC1` (stereo not drawn), the max activation was -27.3% [at 11 µM, 100% = signal doubled over neutral wells] (inactive).
With `O=C1NC(=O)C2(CCCCC2C2CCCCC2)N1` (stereo not drawn), the max activation is 32.9% [at 0.135 µM, 100% = signal doubled over neutral wells] (inactive).
Consider `Cc1ccc(S(=O)(=O)N(C)c2nc3ccccc3n3c(C(C)C)nnc23)cc1`, for which the max activation is -16.3% [at 0.42 µM, 100% = signal doubled over neutral wells] (inactive).
`O=C(O)COc1ccccc1-c1ccccc1`: the max activation was -20.7% [at 3.8 µM, 100% = signal doubled over neutral wells] (inactive).
For `Cc1ccc(C(=O)Nc2cccc(C(=O)N/N=C/c3ccc(F)cc3)c2)cc1`, the max activation is -21.7% [at 0.046 µM, 100% = signal doubled over neutral wells] (inactive).
As for `CCCCCCC1CCC(C(=O)Nn2c(C)nc3ccccc3c2=O)CC1` (stereo not drawn), the max activation was 26.8% [at 0.015 µM, 100% = signal doubled over neutral wells] (inactive).
For the compound `COc1ccccc1NS(=O)(=O)c1cccc(C(=O)N/N=C/c2c(C)nn(-c3ccccc3)c2N2CCCC2)c1`, the max activation was -50.5% (inactive).
For `Cc1nn(-c2ccccc2)c(N2CCCC2)c1/C=N/O`, the max activation is -12.4% [at 0.046 µM, 100% = signal doubled over neutral wells] (inactive).
For the compound `CC(C)NC(=O)OC[C@H]1O[C@H](C#Cc2ccc(C(C)(C)C)cc2)C=C[C@H]1O`, the max activation was 54.1% (inactive).
Under `CC(C)NC(=O)C1(C)CN(S(C)(=O)=O)CC(=O)N1CCCN1CCOCC1` (stereo not drawn) stands -19.6% [at 0.015 µM, 100% = signal doubled over neutral wells] (inactive); under `O=C(O)c1ccc(-n2nnnc2SCc2ccccc2Br)cc1`, 24.2% (inactive); under `O=C(O)c1ccc(-n2nnnc2SCc2cccc(Br)c2)cc1`, -16.4% [at 0.135 µM, 100% = signal doubled over neutral wells] (inactive).
